Inconclusive results are not listed. Activity calls are given as the source filed them. Unless noted, the call rests on the fitted dose curve; in most records, active means well fitted curve in either direction with a large enough effect (not every such curve was filed as active); inconclusive means small, poorly fitted or top-dose-only effect, or another doubt; inactive means flat fitted curve, though single readings scatter.
How the values were obtained:
[1] = target: Lysosomal acid glucosylceramidase (Homo sapiens) (UniProt P04062); assay: Glucocerebrosidase-p2 (AID 348; in the data active means potency below about 10 µM; further: potency means the concentration at half of the fitted maximal effect); details: purified GBA, blue fluorogenic substrate, 40 min
How it was run: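 Compounds titrated from 0.6 nM upwards against 0.2 nM enzyme in pH 5.9 citric acid/KH2PO4, taurocholate, tween-20; blue fluorogenic substrate 80 uM, 40 min room temperature, stopped and read Ex 365/Em 440 for AC50.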

[2] = AP1 Signaling Pathway (AID 357); details: ME-180 AP-1-bla reporter, EGF-induced, beta-lactamase ratio, 5 h; at 7.69 µM (top of the series) unless noted;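 further: ME-180 reporter cells stimulated with EGF at its EC50 level; on the % scale 0 is the no-effect control and ±100 the full control effect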
How it was run: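 Cells are seeded overnight, exposed to compound titrations and an EC50 level of EGF for 5 hours at 37 °C, then loaded with CCF4 dye for 2.5 hours. Beta-lactamase activity under the AP-1 element is read as a blue/green ratio.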

[3] = target: Cytochrome P450 1A2 (Homo sapiens) (UniProt P05177); assay: p450-cyp1a2 (AID 410; calls by dose curve; further: potency means the concentration at half of the fitted maximal effect;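 on activity change, negative = inhibition: -100% = full effect of reference inhibitor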); details: recombinant CYP1A2, luciferin-ME demethylation, luminescence; series mostly up to 57 µM
How it was run: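 Inhibition was calculated relative to 57 uM furafylline (full inhibition). The reaction used human CYP1A2 at 20nM with Luciferin-ME at its Km, 100uM, driven by an NADPH-regenerating system for 60 min at room temperature.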

[4] = NFAT Signaling Pathway (AID 444); details: Jurkat NFAT-bla M1, carbachol, beta-lactamase ratio, 5 h; at 7.69 µM (top of the series) unless noted;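 further: carbachol stimulus at about its EC50 of 1 µM final; on the % scale 0 is the no-effect control and ±100 the full control effect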
How it was run: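 Read-out: CCF4 FRET ratio (460 nm/530 nm) after 1 h RT dye loading, used for %activity and AC50 from titration series. Cells: Jurkat NFAT-β-lactamase/M1 line, treated with compound plus 1 uM carbachol for 5 h, 37 °C.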

[5] = Stat Signaling Pathway (AID 446); details: ME-180 (cervical carcinoma) SIE beta-lactamase reporter, IL-6 stimulated, 5 h; at 7.69 µM (top of the series) unless noted;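 further: ME-180 cervical cancer cells given 40 pM IL-6 alongside compound; SIE-controlled beta-lactamase reporter measured as 460/530 nm FRET emission ratio; on the % scale 0 is the no-effect control and ±100 the full control effect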
How it was run: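 IL-6/STAT signaling read in ME-180 cells via an SIE beta-lactamase reporter. Stimulus was 40 pM IL-6 (its AC50) for 5 hrs, so both activation and inhibition register.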

[6] = target: Glucocorticoid receptor (Homo sapiens) (UniProt P04150); assay: GR-EFC Redistribution (AID 451; calls by dose curve; further: potency means the concentration at half of the fitted maximal effect); details: CHO-K1 GR-EFC translocation, beta-gal luminescence, 2 h
How it was run: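 Translocation of GR-ED fusion to nuclear EA restores b-gal, read by luminescence after 1 h room-temperature detection. Engineered CHO-K1 biosensor cells, 1,000/well, exposed 2 h at 37 C to titrations up to 46 uM final.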

[7] = target: Mitogen-activated protein kinase 10 (Mus musculus) (UniProt Q61831); assay: JNK3 AlphaScreen Assay (AID 530); details: JNK3 lysate, c-Jun phosphorylation; series mostly up to 57.1 µM;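 further: kinase came from lysate of stimulated human HepG2 cells; signal reports phosphorylation of biotinylated GST-cJun 1-79 at Ser73 with 10 µM ATP; on the % scale 0 is the no-effect control and ±100 the full control effect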
How it was run: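 Room-temperature AlphaScreen kinase assay; pre-activated HepG2 lysate as JNK3 source, biotin-GST-cJun(1-79) substrate, 10 uM ATP, compound 15 min preincubation.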

[8] = target: 3',5'-cyclic-AMP phosphodiesterase 4B (Homo sapiens) (UniProt Q07343); assay: qHTS Assay for Inhibitors of PDE-IV (AID 607; active means well fitted activation curve with a large enough effect in the main read-out, with a control signal flat, not every such curve was filed as active; further: % of control where 0% means no effect); details: HEK293 ACTOne CNG channel cells, membrane potential fluorescence; series mostly up to 22.9 µM
How it was run: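 Live HEK293 cells with a modified cyclic nucleotide-gated (CNG) channel report intracellular cAMP via membrane-potential dye fluorescence (ex 535/em 590 nm). Endogenous PDE-IV was targeted. Compounds were tested at up to 22.9 uM final; RO 20-1724 100 uM served as control.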

[9] = target: Cytochrome P450 3A4 (Homo sapiens) (UniProt P08684); assay: qHTS Assay for Activators of Cytochrome P450 3A4 (AID 885; active means well fitted curve in the direction sought with a large enough effect; an effect the other way counts as inactive or inconclusive; further: nearly all actives have a fitted effect of over 65% in size; further: potency means the concentration at half of the fitted maximal effect); details: recombinant CYP3A4, Luciferin-PPXE luminescence, 60 min; series mostly up to 57.1 µM
How it was run: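 Quantitative HTS format: compounds preincubated with 20nM human CYP3A4 and Luciferin-PPXE substrate at KM, reaction started by NADPH regeneration, stopped after 60 min, luciferase luminescence read 20 min later.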

[10] = qHTS Assay for Lipid Storage Modulators (AID 1519; calls by dose curve); details: Drosophila S3 cells, BODIPY lipid droplet/cell ratio, laser cytometry, cells loaded with oleic acid; for activity change, negative = inhibition: at 57.5 µM (top of the series)
How it was run: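 Cells seeded at 5,000 per well were treated with compounds over a concentration series and loaded with oleic acid (400 uM, as added). Lipid droplet fluorescence (488 nm excitation, 500-530 nm channel) was read by laser-scanning cytometry and normalized to 20 uM Triacsin C.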

[11] = Primary qHTS for small molecule stabilizers of the endoplasmic reticulum resident proteome: Secreted ER Calcium Modulated Protein (SERCaMP) assay (AID 1508630; active means well fitted curve in the direction sought with a large enough effect; an effect the other way counts as inactive or inconclusive; further: on the % scale 0 is the no-effect control and ±100 the full control effect); details: SH-SY5Y GLuc-SERCaMP (Gaussia luciferase released on ER calcium loss) secretion, thapsigargin, luminescence; series mostly up to 38.4 µM
How it was run: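 GLuc-SERCaMP-expressing SH-SY5Y cells, pretreated 16 h with compound, are challenged with thapsigargin to empty ER calcium stores; after 4 h, coelenterazine is added directly to the medium and luminescence is imaged.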

[12] = target: Cytochrome P450 3A4 (Homo sapiens) (UniProt P08684); assay: qHTS Assay for Inhibitors and Substrates of Cytochrome P450 3A4 (AID 884; active means well fitted curve in the direction sought with a large enough effect; an effect the other way counts as inactive or inconclusive; further: nearly all actives have a fitted effect of over 50% in size; further: potency means the concentration at half of the fitted maximal effect); details: recombinant CYP3A4, Luciferin-PPXE luminescence; series mostly up to 57.1 µM
How it was run: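 20 nM human CYP3A4 with 25 uM Luciferin-PPXE (at KM) in 200 mM KPO4, preincubated 10 min with compound; NADPH regeneration started a 60 min RT reaction. Luciferin detected by luminescence, normalized to 57 uM ketoconazole as full inhibition.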

[13] = target: Cytochrome P450 2C19 (Homo sapiens) (UniProt P33261); assay: qHTS Assay for Inhibitors and Substrates of Cytochrome P450 2C19 (AID 899; active means well fitted curve in the direction sought with a large enough effect; an effect the other way counts as inactive or inconclusive; further: potency means the concentration at half of the fitted maximal effect; nearly all actives have a fitted effect of over 60% in size); details: recombinant CYP2C19, luciferin-H EGE luminescence; series mostly up to 57.1 µM
How it was run: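 Reactions contain 5nM enzyme, 10uM Luciferin-H EGE (KM) and 50mM KPO4; compound preincubates 10 min at 37C, NADPH regeneration starts turnover for 60 min. Luminescence after detection reagent gives activity.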

[14] = target: Cytochrome P450 2C9 (Homo sapiens) (UniProt P11712); assay: qHTS Assay for Inhibitors and Substrates of Cytochrome P450 2C9 (AID 883; active means well fitted curve in the direction sought with a large enough effect; an effect the other way counts as inactive or inconclusive; further: on the % scale 0 is the no-effect control and ±100 the full control effect; nearly all actives have a fitted effect of over 60% in size); details: recombinant CYP2C9, luciferin-H luminescence, 60 min; series mostly up to 57.1 µM
How it was run: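 Turnover of Luciferin-H (100uM, KM) by 10nM human CYP2C9 was measured over 60 min at 37C with NADPH regeneration; inhibitors and some substrates reduce luminescence. Data normalized to sulphaphenazole 57uM.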

[15] = target: Cytochrome P450 2D6 (Homo sapiens) (UniProt P10635); assay: qHTS Assay for Inhibitors and Substrates of Cytochrome P450 2D6 (AID 891; active means well fitted curve in the direction sought with a large enough effect; an effect the other way counts as inactive or inconclusive;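 further: luciferin methyl ether substrate demethylated by CYP2D6 with NADPH regeneration; on the % scale 0 is the no-effect control and ±100 the full control effect; nearly all actives have a fitted effect of over 60% in size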); details: recombinant CYP2D6, luciferin-ME EGE luminescence; series mostly up to 57.1 µM
How it was run: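 Human CYP2D6 (5 nM) with 30 uM Luciferin-ME EGE (at Km) in 100 mM KPO4, compound preincubated 10 min, then NADPH regeneration system for 60 min at room temperature. Luciferin read by luminescence; normalized to 1.43 uM quinidine.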

[16] = measured here: cell count channel max response
[17] = measured here: lipid channel max response

Cytochrome P450 1A2 (Homo sapiens), sequence (P05177 whole entry, looked up): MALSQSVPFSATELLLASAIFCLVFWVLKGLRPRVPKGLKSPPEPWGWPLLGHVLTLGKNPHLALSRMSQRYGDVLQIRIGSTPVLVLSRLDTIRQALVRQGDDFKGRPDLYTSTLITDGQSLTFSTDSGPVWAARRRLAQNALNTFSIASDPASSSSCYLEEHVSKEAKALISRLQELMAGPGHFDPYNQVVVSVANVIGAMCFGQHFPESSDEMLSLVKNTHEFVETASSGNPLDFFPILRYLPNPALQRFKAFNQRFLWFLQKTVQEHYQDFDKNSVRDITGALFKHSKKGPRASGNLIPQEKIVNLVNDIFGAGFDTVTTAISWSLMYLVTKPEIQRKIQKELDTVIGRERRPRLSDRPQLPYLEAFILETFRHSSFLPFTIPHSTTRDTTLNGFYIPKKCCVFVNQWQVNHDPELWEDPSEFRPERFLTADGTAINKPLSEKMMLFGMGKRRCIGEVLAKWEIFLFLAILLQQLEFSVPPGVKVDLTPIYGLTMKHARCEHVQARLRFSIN
Cytochrome P450 3A4 (Homo sapiens), sequence (P08684 whole entry, looked up): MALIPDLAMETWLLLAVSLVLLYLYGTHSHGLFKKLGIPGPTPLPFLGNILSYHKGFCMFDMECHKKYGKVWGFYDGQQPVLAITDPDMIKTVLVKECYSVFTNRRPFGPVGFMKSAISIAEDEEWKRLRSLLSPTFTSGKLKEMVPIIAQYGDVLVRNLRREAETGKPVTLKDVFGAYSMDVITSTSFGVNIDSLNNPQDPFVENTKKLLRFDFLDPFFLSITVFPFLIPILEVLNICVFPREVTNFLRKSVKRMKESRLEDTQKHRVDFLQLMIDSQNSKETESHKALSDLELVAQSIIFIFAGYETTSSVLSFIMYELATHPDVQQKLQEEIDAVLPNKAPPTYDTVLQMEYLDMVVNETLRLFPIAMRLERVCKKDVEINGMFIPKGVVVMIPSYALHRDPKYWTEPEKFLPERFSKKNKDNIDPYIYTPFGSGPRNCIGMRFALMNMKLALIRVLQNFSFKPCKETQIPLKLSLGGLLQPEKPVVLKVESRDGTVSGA
Lysosomal acid glucosylceramidase (Homo sapiens), sequence (P04062 whole entry, looked up): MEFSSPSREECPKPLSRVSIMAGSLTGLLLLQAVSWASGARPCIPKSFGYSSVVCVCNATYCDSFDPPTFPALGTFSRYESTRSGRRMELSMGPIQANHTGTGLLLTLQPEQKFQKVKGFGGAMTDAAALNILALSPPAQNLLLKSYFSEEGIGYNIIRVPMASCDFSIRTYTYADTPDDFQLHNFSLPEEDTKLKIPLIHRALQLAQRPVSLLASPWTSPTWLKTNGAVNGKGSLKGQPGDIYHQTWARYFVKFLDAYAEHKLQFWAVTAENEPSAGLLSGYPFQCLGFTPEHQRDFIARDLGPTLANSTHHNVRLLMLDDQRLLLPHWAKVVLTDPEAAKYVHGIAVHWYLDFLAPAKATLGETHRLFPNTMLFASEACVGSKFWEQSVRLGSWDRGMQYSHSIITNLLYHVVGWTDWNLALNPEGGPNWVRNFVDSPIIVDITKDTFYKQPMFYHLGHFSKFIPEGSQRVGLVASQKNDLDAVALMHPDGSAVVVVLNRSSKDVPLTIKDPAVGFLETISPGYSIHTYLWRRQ
Glucocorticoid receptor (Homo sapiens), sequence (P04150 whole entry, looked up, the tested form may be a part): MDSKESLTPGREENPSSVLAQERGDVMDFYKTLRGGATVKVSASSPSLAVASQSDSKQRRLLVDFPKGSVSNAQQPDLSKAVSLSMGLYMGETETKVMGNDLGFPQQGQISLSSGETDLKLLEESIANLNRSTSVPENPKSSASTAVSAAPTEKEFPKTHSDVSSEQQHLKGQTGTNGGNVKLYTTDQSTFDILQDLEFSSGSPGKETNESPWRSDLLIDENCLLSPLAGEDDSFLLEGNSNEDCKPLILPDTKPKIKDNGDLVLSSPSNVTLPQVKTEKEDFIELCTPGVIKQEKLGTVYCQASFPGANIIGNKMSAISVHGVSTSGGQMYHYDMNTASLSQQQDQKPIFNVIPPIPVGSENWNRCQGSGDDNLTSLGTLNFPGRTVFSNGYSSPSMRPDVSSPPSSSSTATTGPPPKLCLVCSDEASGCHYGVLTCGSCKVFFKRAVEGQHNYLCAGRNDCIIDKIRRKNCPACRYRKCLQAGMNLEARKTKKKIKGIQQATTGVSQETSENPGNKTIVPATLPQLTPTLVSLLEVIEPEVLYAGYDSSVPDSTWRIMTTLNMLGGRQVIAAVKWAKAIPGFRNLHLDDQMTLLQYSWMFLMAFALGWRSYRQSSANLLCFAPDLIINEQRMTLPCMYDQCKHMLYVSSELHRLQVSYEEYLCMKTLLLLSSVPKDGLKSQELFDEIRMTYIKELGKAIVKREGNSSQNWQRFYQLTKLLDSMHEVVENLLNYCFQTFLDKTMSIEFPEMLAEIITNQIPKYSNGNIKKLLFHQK
3',5'-cyclic-AMP phosphodiesterase 4B (Homo sapiens), sequence (Q07343 whole entry, looked up): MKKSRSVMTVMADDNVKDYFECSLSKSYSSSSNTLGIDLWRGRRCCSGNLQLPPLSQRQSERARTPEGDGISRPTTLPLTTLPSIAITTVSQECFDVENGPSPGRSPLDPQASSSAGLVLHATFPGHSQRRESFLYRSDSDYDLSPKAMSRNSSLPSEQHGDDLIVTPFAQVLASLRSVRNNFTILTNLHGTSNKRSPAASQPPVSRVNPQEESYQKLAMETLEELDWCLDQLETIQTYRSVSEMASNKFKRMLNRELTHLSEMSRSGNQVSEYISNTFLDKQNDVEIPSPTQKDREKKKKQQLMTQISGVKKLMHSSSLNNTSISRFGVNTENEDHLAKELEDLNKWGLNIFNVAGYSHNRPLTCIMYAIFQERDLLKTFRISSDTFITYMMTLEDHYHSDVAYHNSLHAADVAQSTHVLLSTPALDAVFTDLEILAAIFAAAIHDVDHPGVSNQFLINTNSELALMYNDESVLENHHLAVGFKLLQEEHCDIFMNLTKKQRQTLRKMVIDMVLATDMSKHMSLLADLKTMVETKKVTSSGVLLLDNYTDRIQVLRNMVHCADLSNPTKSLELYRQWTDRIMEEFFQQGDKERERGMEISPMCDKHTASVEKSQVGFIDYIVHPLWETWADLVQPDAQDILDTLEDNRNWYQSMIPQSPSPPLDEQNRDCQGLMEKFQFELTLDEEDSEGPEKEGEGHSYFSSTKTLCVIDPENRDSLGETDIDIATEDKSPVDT
Cytochrome P450 2C9 (Homo sapiens), sequence (P11712 whole entry, looked up): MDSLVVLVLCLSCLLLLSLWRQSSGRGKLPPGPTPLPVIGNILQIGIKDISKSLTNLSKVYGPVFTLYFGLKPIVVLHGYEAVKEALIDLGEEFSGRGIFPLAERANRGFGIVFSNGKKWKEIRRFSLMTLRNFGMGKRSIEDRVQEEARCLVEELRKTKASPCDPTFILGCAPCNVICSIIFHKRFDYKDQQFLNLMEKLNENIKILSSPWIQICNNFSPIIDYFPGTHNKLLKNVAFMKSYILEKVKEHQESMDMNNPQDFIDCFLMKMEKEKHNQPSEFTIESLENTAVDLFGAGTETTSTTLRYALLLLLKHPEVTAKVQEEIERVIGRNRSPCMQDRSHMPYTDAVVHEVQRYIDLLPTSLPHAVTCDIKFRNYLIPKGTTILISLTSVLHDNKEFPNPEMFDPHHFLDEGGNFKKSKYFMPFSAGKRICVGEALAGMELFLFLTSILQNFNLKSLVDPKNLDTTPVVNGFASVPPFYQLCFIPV
Cytochrome P450 2D6 (Homo sapiens), sequence (P10635 whole entry, looked up): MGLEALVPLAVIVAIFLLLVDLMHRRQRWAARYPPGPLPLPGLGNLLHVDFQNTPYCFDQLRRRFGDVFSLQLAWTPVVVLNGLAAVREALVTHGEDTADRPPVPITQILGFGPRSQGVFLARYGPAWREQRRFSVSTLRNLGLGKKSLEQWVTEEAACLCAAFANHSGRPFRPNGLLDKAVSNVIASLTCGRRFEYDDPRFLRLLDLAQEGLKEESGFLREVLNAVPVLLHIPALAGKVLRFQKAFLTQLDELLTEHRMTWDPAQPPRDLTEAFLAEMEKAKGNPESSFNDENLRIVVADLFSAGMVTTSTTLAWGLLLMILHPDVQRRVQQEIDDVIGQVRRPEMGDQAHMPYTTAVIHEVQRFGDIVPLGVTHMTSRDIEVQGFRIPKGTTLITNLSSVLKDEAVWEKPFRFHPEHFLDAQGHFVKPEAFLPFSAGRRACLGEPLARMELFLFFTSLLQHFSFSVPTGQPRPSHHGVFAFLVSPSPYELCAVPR
Cytochrome P450 2C19 (Homo sapiens), sequence (P33261 whole entry, looked up): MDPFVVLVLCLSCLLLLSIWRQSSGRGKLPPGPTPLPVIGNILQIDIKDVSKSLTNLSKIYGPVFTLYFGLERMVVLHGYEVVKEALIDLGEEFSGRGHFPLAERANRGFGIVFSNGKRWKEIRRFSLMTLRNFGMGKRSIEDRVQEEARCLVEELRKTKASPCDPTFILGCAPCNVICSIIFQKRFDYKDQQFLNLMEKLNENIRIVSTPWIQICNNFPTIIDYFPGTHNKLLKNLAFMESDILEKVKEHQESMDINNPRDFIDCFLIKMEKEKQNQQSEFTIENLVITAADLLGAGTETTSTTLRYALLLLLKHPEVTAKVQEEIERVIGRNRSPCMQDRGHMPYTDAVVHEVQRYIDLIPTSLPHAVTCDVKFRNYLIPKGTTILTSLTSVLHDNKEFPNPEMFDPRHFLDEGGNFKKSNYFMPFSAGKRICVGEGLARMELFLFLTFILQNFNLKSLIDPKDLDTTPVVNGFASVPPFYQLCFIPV

Structure (SMILES)	Potency [1]	activity change, negative = inhibition [2]	Potency [3]	activity change, negative = inhibition [4]	activity, negative = inhibition [5]	Potency [6]	outcome [7]	Potency [8]	Potency [9]	activity change, negative = inhibition [10]	max response [10, 16] [%]	max response [10, 17] [%]	Potency [11]	Potency [12]	Potency [13]	Potency [14]	Potency [15]
Cn1cccc1C(=O)N1CCC[C@@]2(CCN(Cc3ccc(C#N)cc3)C2)C1	> 11.4 µM (inactive)	-2.05% (inactive)	inactive	-13.8% (inactive)	-3.28% (inactive)	> 46 µM (inactive)	inactive	inactive	inactive	4.84% (inactive)	7.42	16.5	inactive	–	–	–	–
O=C(c1cccc(F)c1)N1CCC[C@@]2(CCN(Cc3nccs3)C2)C1	> 11.4 µM (inactive)	2.29% (inactive)	12.6 µM (active)	7.56% (inactive)	-0.114% (inactive)	> 46 µM (inactive)	inactive	inactive	inactive	3.24% (inactive)	16.4	22.4	inactive	7.94 µM (active)	2.51 µM (active)	–	–
O=C(Nc1ccccc1)N1CC2(CCN(C(=O)c3ccncc3)CC2)C1	> 11.4 µM (inactive)	12.1% (inactive)	10 µM (active)	7.64% (inactive)	-1.5% (inactive)	> 46 µM (inactive)	inactive	inactive	inactive	3.73% (inactive)	-8.48	-2.29	inactive	–	–	–	–
COC(=O)N1CCC[C@@]2(CCN(c3ccncc3)C2)C1	> 11.4 µM (inactive)	-7.07% (inactive)	inactive	-14.4% (inactive)	-2.36% (inactive)	> 46 µM (inactive)	inactive	inactive	inactive	4.92% (inactive)	18.5	26.2	inactive	–	–	inactive	inactive
COCC(=O)N1CCC2(CC1)CCN(C(c1ccccc1)c1ccccc1)CC2	> 11.4 µM (inactive)	-2.73% (inactive)	inactive	-16.3% (inactive)	1.17% (inactive)	> 46 µM (inactive)	inactive	inactive	25.1 µM (active)	1.77% (inactive)	1.52	5.9	inactive	inactive	–	–	–
O=C(Nc1cccc(F)c1)N1CC[C@@]2(CCCN(C(=O)c3cccc(F)c3)C2)C1	> 11.4 µM (inactive)	-6.61% (inactive)	12.6 µM (active)	16.9% (inactive)	-1.65% (inactive)	> 46 µM (inactive)	inactive	inactive	inactive	6.49% (inactive)	12.4	22.3	inactive	–	–	–	–
Cc1noc(C)c1C(=O)N1CCC[C@@]2(CCN(c3ccccc3)C2)C1	> 11.4 µM (inactive)	-7.05% (inactive)	25.1 µM (active)	-18.1% (inactive)	3.26% (inactive)	> 46 µM (inactive)	inactive	inactive	inactive	-2.45% (inactive)	13.4	14.8	inactive	–	–	–	–
CS(=O)(=O)N1CCC2(CC1)CN(C(=O)Nc1cccc(C#N)c1)C2	> 11.4 µM (inactive)	-6.48% (inactive)	inactive	14.4% (inactive)	-5.8% (inactive)	> 46 µM (inactive)	inactive	inactive	inactive	1.36% (inactive)	4.56	8.61	inactive	–	–	–	–
O=C(c1ccco1)N1CCC[C@@]2(CCN(Cc3nccs3)C2)C1	> 11.4 µM (inactive)	1.19% (inactive)	inactive	-14% (inactive)	-3.91% (inactive)	> 46 µM (inactive)	inactive	inactive	inactive	4.23% (inactive)	5.76	12.9	inactive	–	–	–	–
N#Cc1cccc(NC(=O)N2CC[C@@]3(CCCNC3)C2)c1	> 11.4 µM (inactive)	9.42% (inactive)	inactive	9.18% (inactive)	-4.17% (inactive)	> 46 µM (inactive)	inactive	inactive	inactive	1.94% (inactive)	-6.65	-1.99	inactive	–	–	–	–
COc1ccccc1CN1CC2(CCN(C(=O)c3cnccn3)CC2)C1	> 11.4 µM (inactive)	2.43% (inactive)	inactive	-17.5% (inactive)	-6.42% (inactive)	> 46 µM (inactive)	inactive	inactive	inactive	3% (inactive)	12	20.3	inactive	–	–	–	–
COc1ccc(C(=O)N2CCC[C@@]3(CCN(C(=O)Nc4ccccc4)C3)C2)cc1	> 11.4 µM (inactive)	-19.4% (inactive)	15.8 µM (active)	12.1% (inactive)	-4.43% (inactive)	> 46 µM (inactive)	inactive	inactive	inactive	10.7% (inactive)	8.67	24.1	inactive	–	–	–	–
COC(=O)N1CCC[C@@]2(CCN(C(=O)Nc3cccc(F)c3)C2)C1	> 11.4 µM (inactive)	-17.4% (inactive)	15.8 µM (active)	-2.35% (inactive)	1.62% (inactive)	> 46 µM (inactive)	inactive	inactive	inactive	5.97% (inactive)	20.5	28.7	inactive	–	–	–	–
CC(=O)N1CCC2(CCCN(C(=O)Nc3cccc(F)c3)C2)CC1	> 11.4 µM (inactive)	-2.22% (inactive)	inactive	13.9% (inactive)	-6.7% (inactive)	> 46 µM (inactive)	inactive	inactive	inactive	-0.823% (inactive)	-12.4	-13.5	inactive	–	–	–	–

From PubChem BioAssay (NCATS)
